The text below walks through data of PubChem BioAssay (NCATS).

The structures appear in SMILES notation. Values without a mark were called inactive. Results filed as inconclusive are left out. The source made the active and inactive calls. Unless noted, calls follow the shape of the dose curve; as a rule, active = well fitted curve in either direction with a large enough effect (not every such curve was filed as active); inconclusive = small, poorly fitted or top-dose-only effect, or another doubt; inactive = flat fitted curve, though single readings scatter.

Test [1] addresses Lysosomal acid glucosylceramidase (Homo sapiens) (UniProt P04062). Kind of test: Glucocerebrosidase-p2 (AID 348; in the data active = potency below about 10 µM; also: potency is read from the fitted curve at half-maximal effect). To be noted: purified GBA, blue fluorogenic substrate, 40 min. Summed up:
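Normal human glucocerebrosidase (0.2 nM) with blue fluorogenic substrate (80 uM final) in citrate/phosphate pH 5.9 with 10mM sodium taurocholate, 0.01% tween-20; 40 min RT, NaOH/glycine stop; fluorescence Ex 365/Em 440; AC50 from a titration from 0.6 nM upwards.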

The nature of test [2]: AP1 Signaling Pathway (AID 357).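 Also: ME-180 reporter cells stimulated with EGF at its EC50 level; % is scaled to controls: 0 for no effect and ±100 for the full control effect.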 The conditions noted are these: ME-180 AP-1-bla reporter, EGF-induced, beta-lactamase ratio, 5 h; at 7.69 µM (top of the series) unless noted. A digest of the protocol:
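Beta-lactamase reporter under AP-1 response element, ME-180 background. Stimulus: EC50 EGF. Compound exposure 5 h, 37 °C. Detection: CCF4, 2.5 h RT, 460/530 nm. Values: AC50 from titration.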

Test [3] deals with Cytochrome P450 1A2 (Homo sapiens) (UniProt P05177). The experiment in a line: p450-cyp1a2 (AID 410; calls by dose curve; also: potency is read from the fitted curve at half-maximal effect;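 as to activity change, negative = inhibition: -100% = full effect of reference inhibitor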). The conditions noted are these: recombinant CYP1A2, luciferin-ME demethylation, luminescence; series mostly up to 57 µM. A digest of the protocol:
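O-Demethylation of luciferin 6' methyl ether by human CYP1A2 is monitored as luciferase luminescence. Substrate sits at Km (100uM); enzyme is 20nM. Values are scaled to 57 uM furafylline as maximal inhibition.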

Test [4] is described as follows: NFAT Signaling Pathway (AID 444).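 Also: carbachol stimulus at about its EC50 of 1 µM final; % is scaled to controls: 0 for no effect and ±100 for the full control effect.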 The conditions noted are these: Jurkat NFAT-bla M1, carbachol, beta-lactamase ratio, 5 h; at 7.69 µM (top of the series) unless noted. Summed up: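 Jurkat cells with NFAT-driven β-lactamase reporter and co-expressed M1 receptor, stimulated with carbachol (final 1 uM, ~EC50), compound titration, 5 h at 37 °C. CCF4 loaded 1 h at RT; 460/530 nm ratio gave %activity and AC50.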

Test [5] is described as follows: Stat Signaling Pathway (AID 446).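 Also: ME-180 cervical cancer cells given 40 pM IL-6 alongside compound; SIE-controlled beta-lactamase reporter measured as 460/530 nm FRET emission ratio; % is scaled to controls: 0 for no effect and ±100 for the full control effect.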 To be noted: ME-180 (cervical carcinoma) SIE beta-lactamase reporter, IL-6 stimulated, 5 h; at 7.69 µM (top of the series) unless noted. Summed up:
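Overnight-plated ME-180 cells bearing a STAT Inducible Element beta-lactamase reporter; 5 h co-exposure to compound and 40 pM IL-6; values normalized to 300 pM IL-6 and 125 nM JAK inhibitor controls.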

The target in test [6] is Glucocorticoid receptor (Homo sapiens) (UniProt P04150). Kind of test: GR-EFC Redistribution (AID 451; calls by dose curve; also: potency is read from the fitted curve at half-maximal effect). The conditions noted are these: CHO-K1 GR-EFC translocation, beta-gal luminescence, 2 h. A digest of the protocol:
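CHO-K1 cells expressing nuclear EA and GR-ED fragments of b-gal; compounds titrated up to 46 uM final, 2 h at 37 C. GR nuclear translocation read as complemented b-gal luminescence after 1 h RT detection.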

The target of test [7] is Mitogen-activated protein kinase 10 (Mus musculus) (UniProt Q61831). Kind of test: JNK3 AlphaScreen Assay (AID 530).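 Also: kinase came from lysate of stimulated human HepG2 cells; signal reports phosphorylation of biotinylated GST-cJun 1-79 at Ser73 with 10 µM ATP; % is scaled to controls: 0 for no effect and ±100 for the full control effect.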 To be noted: JNK3 lysate, c-Jun phosphorylation; series mostly up to 57.1 µM. Summed up:
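Activity was read by AlphaScreen after JNK3-containing HepG2 lysate (cytokine pre-activated) phosphorylated biotinylated GST-cJun with 10 uM ATP at room temperature. Phospho-Ser73 cJun antibody with Protein-A acceptor beads provided detection.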
A general note: Alpha assays give light when donor and acceptor beads are brought close together.

In test [8] the target is 3',5'-cyclic-AMP phosphodiesterase 4B (Homo sapiens) (UniProt Q07343). The experiment in a line: qHTS Assay for Inhibitors of PDE-IV (AID 607; active = well fitted activation curve with a large enough effect in the main read-out, with a control signal flat, not every such curve was filed as active; also: % of control where 0% means no effect). The conditions noted are these: HEK293 ACTOne CNG channel cells, membrane potential fluorescence; series mostly up to 22.9 µM. Summed up: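 Live HEK293 cells with a modified cyclic nucleotide-gated (CNG) channel report intracellular cAMP via membrane-potential dye fluorescence (ex 535/em 590 nm). Endogenous PDE-IV was targeted. Compounds were tested at up to 22.9 uM final; RO 20-1724 100 uM served as control.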
Sequence of 3',5'-cyclic-AMP phosphodiesterase 4B (Homo sapiens) (Q07343 whole entry, looked up): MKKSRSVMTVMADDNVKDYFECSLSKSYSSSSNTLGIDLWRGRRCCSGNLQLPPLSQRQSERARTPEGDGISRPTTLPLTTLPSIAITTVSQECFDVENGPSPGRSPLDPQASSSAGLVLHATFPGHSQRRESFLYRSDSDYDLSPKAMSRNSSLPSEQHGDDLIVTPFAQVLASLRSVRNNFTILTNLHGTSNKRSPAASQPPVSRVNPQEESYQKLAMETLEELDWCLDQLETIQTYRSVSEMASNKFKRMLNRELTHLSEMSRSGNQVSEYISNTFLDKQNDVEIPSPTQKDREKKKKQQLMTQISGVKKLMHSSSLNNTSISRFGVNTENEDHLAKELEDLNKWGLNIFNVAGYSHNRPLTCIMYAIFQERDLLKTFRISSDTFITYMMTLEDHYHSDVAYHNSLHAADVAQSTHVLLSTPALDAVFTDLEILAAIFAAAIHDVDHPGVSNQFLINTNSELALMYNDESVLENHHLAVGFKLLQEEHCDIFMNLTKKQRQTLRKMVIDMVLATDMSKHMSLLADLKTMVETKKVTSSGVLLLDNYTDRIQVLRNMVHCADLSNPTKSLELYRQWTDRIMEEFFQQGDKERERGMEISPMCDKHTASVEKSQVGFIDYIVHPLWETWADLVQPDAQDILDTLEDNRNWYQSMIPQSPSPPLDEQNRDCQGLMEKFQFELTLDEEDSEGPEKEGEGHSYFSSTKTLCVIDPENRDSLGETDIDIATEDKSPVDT
(Quantitative high-throughput screening tests each substance at several concentrations.)

Test [9] in a line: Primary qHTS for small molecule stabilizers of the endoplasmic reticulum resident proteome: Secreted ER Calcium Modulated Protein (SERCaMP) assay (AID 1508630; active = well fitted curve in the direction sought with a large enough effect; an effect the other way counts as inactive or inconclusive; also: % is scaled to controls: 0 for no effect and ±100 for the full control effect). To be noted: SH-SY5Y GLuc-SERCaMP (Gaussia luciferase released on ER calcium loss) secretion, thapsigargin, luminescence; series mostly up to 38.4 µM. Summed up: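 The SH-SY5Y reporter protocol was run at 3 concentrations up to 38.3 uM (primary) or 11 concentrations (follow-up): 16 h compound, 100 nM thapsigargin for 4 h, then extracellular luciferase luminescence.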

Test [10] deals with Glucocorticoid receptor (Homo sapiens) (UniProt P04150). Kind of test: GR-GFP Redistribution (AID 450;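 active = compounds whose dose series gives a full or clear partial fitted curve of increased nuclear translocation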; also: potency is read from the fitted curve at half-maximal effect). To be noted: U2OS GR-GFP nuclear translocation, laser cytometry, 2 h.
Sequence of Glucocorticoid receptor (Homo sapiens) (P04150 whole entry, looked up, the tested form may be a part): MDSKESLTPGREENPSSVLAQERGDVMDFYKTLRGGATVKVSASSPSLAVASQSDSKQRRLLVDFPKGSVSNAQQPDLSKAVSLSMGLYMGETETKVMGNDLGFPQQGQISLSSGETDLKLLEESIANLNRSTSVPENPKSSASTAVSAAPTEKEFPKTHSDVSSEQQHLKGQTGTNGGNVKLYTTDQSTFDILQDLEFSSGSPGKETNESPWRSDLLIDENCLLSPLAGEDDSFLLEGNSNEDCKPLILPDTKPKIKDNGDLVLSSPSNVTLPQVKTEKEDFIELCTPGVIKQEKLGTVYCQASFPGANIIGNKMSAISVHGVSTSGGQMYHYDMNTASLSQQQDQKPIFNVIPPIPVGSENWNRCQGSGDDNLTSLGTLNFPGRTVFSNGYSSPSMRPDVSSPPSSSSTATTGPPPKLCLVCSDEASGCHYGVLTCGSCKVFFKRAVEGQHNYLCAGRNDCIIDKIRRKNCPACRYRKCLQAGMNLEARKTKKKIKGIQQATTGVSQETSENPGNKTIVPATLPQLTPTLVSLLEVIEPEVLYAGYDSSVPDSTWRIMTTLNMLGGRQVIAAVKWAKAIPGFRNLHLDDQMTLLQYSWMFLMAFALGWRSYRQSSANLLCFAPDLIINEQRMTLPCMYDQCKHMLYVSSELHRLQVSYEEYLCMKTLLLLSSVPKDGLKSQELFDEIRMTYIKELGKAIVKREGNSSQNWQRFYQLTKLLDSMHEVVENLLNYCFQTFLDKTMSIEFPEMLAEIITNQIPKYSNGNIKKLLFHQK
Test [11] addresses Cytochrome P450 3A4 (Homo sapiens) (UniProt P08684). The experiment in a line: qHTS Assay for Inhibitors and Substrates of Cytochrome P450 3A4 (AID 884; active = well fitted curve in the direction sought with a large enough effect; an effect the other way counts as inactive or inconclusive; also: potency is read from the fitted curve at half-maximal effect; nearly all actives have a fitted effect of over 50% in size). The conditions noted are these: recombinant CYP3A4, Luciferin-PPXE luminescence; series mostly up to 57.1 µM. Summed up:
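Luminescent readout of luciferin produced by CYP3A4 (20 nM) dealkylation of Luciferin-PPXE, 25 uM (its KM). NADPH-driven reaction ran 60 min at RT after 10 min compound preincubation; data scaled to 57 uM ketoconazole as 100% inhibition.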

The target is the same in test [12]. Kind of test: qHTS Assay for Activators of Cytochrome P450 3A4 (AID 885; active = well fitted curve in the direction sought with a large enough effect; an effect the other way counts as inactive or inconclusive; also: nearly all actives have a fitted effect of over 65% in size). The conditions noted are these: recombinant CYP3A4, Luciferin-PPXE luminescence, 60 min; series mostly up to 57.1 µM. Summed up: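 Using 20nM recombinant human CYP3A4 in potassium phosphate (200mM), substrate Luciferin-PPXE at 25uM, luminescent luciferin detection followed a 60-min RT NADPH reaction; data scaled to 57 uM ketoconazole.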

The target of test [13] is Cytochrome P450 2C19 (Homo sapiens) (UniProt P33261). The experiment in a line: qHTS Assay for Inhibitors and Substrates of Cytochrome P450 2C19 (AID 899; active = well fitted curve in the direction sought with a large enough effect; an effect the other way counts as inactive or inconclusive; also: potency is read from the fitted curve at half-maximal effect; nearly all actives have a fitted effect of over 60% in size). The conditions noted are these: recombinant CYP2C19, luciferin-H EGE luminescence; series mostly up to 57.1 µM. A digest of the protocol:
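5 nM human CYP2C19 with 10uM Luciferin-H EGE (at KM) in 50mM KPO4, compound preincubated 10 min at 37C, then NADPH regeneration for 60 min at 37C. Luciferin read by luminescence after detection reagent; normalized to 57uM ketoconazole as full inhibition.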

Test [14] in a line: Confirmation and Secondary Assay for Modulators of Hemoglobin Beta Chain Splicing at IVS2 654 locus (AID 910; active = well fitted curve in the direction sought with a large enough effect; an effect the other way counts as inactive or inconclusive;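 also: HeLa cells stably carrying EGFP split by mutant beta-globin IVS2-654 intron; % of control where 0% means no effect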). The conditions noted are these: HeLa EGFP-654 splicing reporter, GFP fluorescence, 48 h; series mostly up to 38.3 µM. A digest of the protocol: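 HeLa cells stably expressing EGFP interrupted by β-globin IVS2-654 intron, seeded overnight in Opti-MEM/2% FCS, then treated 2 days at 37 °C. Restored splicing read as total peak GFP intensity per well by laser scanning cytometry (488 nm excitation, 500–520 nm emission); 500 nM antisense PNA as control.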

A short description of test [15]: Confirmation and Secondary Assay for Modulators of Hemoglobin Beta Chain Splicing at IVS2 705 locus (AID 930; active = well fitted curve in the direction sought with a large enough effect; an effect the other way counts as inactive or inconclusive;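 also: HeLa cells stably expressing the EGFP-705 splicing reporter; GFP fluorescence per well restored by corrected splicing of the IVS2-705 intron in EGFP; % of control where 0% means no effect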). To be noted: HeLa EGFP-705 splicing reporter, GFP fluorescence, 48 h; series mostly up to 38.3 µM. Summed up:
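Read-out: total peak GFP fluorescence per well (488 nm excitation, 500-520 nm emission) by laser-scanning cytometry. Cells: HeLa EGFP-705 splicing reporter, 2 days compound exposure in Optimem/2% FCS.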

Test [16] concerns the target Ubiquitin carboxyl-terminal hydrolase 1 (Homo sapiens) (UniProt O94782). The experiment in a line: Inhibitors of USP1/UAF1: Pilot qHTS (AID 504865; active = well fitted curve in the direction sought with a large enough effect; an effect the other way counts as inactive or inconclusive;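 also: rhodamine fluorescence freed from ubiquitin-rhodamine substrate followed over time; top concentration of the series differs between compounds; % is scaled to controls: 0 for no effect and ±100 for the full control effect; nearly all actives have a fitted effect of over 35% in size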). The conditions noted are these: purified USP1/UAF1, Ub-rhodamine cleavage fluorescence; series mostly up to 54.9 µM. A digest of the protocol: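 In 50mM HEPES pH 7.8 containing 0.5mM EDTA, 1mM TCEP, 0.1 mg/ml BSA and 0.01% Tween-20, 1nM USP1/UAF1 is exposed to compound for 15 min, then Ub-Rho (150nM final) is added and fluorescence is read over time.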

Sequence of Cytochrome P450 3A4 (Homo sapiens) (P08684 whole entry, looked up): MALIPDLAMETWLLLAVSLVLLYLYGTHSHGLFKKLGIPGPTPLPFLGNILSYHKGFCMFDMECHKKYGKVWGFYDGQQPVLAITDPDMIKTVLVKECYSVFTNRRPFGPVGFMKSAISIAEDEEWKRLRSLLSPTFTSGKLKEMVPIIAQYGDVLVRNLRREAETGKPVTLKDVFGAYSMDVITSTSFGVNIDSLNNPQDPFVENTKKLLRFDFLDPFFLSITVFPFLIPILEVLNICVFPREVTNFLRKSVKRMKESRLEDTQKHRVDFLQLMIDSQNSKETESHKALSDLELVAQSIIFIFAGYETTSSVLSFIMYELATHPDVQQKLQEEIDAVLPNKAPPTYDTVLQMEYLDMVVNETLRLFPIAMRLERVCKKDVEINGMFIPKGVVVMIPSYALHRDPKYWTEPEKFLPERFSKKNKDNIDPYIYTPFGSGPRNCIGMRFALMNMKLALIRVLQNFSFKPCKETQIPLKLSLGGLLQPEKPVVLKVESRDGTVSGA
Sequence of Lysosomal acid glucosylceramidase (Homo sapiens) (P04062 whole entry, looked up): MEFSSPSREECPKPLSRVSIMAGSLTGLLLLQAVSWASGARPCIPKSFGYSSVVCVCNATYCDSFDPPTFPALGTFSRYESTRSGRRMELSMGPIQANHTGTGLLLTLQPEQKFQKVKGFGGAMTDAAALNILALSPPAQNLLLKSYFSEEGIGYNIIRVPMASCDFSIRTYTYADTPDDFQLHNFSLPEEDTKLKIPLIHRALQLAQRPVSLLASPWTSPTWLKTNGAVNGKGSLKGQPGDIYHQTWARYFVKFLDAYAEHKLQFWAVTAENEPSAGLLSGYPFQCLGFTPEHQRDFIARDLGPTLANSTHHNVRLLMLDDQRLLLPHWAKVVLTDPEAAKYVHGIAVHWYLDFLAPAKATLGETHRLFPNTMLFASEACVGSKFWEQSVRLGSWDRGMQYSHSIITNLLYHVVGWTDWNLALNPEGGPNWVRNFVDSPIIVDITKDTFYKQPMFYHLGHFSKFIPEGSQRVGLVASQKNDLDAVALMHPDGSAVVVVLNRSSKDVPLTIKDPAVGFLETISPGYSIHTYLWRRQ
Sequence of Cytochrome P450 1A2 (Homo sapiens) (P05177 whole entry, looked up): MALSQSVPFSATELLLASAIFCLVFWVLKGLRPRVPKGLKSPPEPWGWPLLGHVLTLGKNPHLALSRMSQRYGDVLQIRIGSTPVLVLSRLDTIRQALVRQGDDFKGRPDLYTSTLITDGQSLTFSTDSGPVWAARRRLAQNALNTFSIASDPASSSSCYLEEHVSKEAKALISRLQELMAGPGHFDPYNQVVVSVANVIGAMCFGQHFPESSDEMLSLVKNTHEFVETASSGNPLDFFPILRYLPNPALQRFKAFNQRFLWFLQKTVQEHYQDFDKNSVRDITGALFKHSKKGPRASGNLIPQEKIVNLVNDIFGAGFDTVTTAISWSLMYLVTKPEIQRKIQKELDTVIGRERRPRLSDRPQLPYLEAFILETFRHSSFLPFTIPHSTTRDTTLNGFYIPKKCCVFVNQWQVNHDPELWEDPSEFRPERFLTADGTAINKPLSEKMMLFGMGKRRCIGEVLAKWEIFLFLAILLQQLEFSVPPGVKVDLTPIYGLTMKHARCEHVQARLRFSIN
Sequence of Ubiquitin carboxyl-terminal hydrolase 1 (Homo sapiens) (O94782 whole entry, looked up): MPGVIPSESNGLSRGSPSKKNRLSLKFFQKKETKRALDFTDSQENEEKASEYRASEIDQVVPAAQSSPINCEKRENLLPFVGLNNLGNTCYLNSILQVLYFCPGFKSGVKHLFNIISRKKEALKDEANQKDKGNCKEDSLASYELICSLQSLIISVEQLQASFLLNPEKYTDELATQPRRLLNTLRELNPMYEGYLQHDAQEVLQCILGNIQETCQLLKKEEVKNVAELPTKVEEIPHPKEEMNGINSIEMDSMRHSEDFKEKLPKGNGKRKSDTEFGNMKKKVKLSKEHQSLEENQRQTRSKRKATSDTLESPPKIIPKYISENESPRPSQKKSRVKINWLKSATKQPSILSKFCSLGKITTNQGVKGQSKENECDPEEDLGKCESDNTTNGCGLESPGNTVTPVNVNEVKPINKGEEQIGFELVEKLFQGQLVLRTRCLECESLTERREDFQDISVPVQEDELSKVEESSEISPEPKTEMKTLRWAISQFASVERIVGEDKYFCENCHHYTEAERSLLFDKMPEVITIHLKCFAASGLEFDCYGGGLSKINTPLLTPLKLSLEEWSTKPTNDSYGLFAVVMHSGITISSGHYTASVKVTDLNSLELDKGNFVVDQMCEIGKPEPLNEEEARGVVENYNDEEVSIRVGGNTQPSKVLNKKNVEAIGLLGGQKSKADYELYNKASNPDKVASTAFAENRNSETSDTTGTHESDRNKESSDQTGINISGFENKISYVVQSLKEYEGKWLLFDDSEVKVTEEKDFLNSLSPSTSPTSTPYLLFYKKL
Sequence of Cytochrome P450 2C19 (Homo sapiens) (P33261 whole entry, looked up): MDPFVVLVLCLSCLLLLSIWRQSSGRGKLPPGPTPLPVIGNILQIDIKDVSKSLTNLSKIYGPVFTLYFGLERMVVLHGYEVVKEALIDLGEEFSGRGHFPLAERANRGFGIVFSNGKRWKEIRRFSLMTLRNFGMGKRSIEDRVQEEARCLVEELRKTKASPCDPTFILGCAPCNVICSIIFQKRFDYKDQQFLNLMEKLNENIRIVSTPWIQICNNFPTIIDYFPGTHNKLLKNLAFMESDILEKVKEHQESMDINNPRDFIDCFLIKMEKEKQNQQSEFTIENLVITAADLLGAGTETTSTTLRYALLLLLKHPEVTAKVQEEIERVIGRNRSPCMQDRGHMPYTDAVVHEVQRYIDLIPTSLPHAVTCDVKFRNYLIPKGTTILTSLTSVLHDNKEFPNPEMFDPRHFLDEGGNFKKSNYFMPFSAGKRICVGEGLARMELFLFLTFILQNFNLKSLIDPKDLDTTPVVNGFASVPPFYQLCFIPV

For `O=C(Nc1ccccc1)N1CC2(CCN(C(=O)c3cnccn3)CC2)C1`, the Potency is greater than 11.4 µM in test [1], 20 µM (active) in test [3] and greater than 46 µM in test [6]. Moreover, the activity change, negative = inhibition is -11.2% in test [2] and 4.45% in test [4]. Moreover, the activity, negative = inhibition in test [5] was 2.96%. For the same molecule, the Potency entry in [7] and in [8] was “inactive” throughout. Also, the outcome in test [9] was inactive.
With `COC(=O)N1CCC2(CC1)CN(C(=O)Nc1ccc(OC)cc1)C2`, the Potency in test [1] is greater than 11.4 µM; in test [6], greater than 46 µM. Further, the activity change, negative = inhibition in [2] was -27.1%; in test [4], 14.1%. Also, the Potency result in [3], in test [7] and in test [8] was “inactive” each time. For the same molecule, in test [5], the activity, negative = inhibition is -0.967%. Moreover, the result in [9] was inactive.
For `COc1cccc(Cn2c(=O)c(-c3ccccc3)nc3cnc(N(C)C)nc32)c1`, the Potency is greater than 11.4 µM in test [1]; 10 µM (active) in test [3]; greater than 9.22 µM in test [10]; greater than 46 µM in test [6]; 6.31 µM (active) in test [11]. The activity change, negative = inhibition is 8.64% in test [2] and -16.4% in test [4]. In addition, the activity, negative = inhibition in test [5] was 11.4%. Also, in [12], the Potency entry is “inactive”. Further, the outcome in test [9] was inactive.
Turning to `O=c1c(CCc2ccccc2)nc2cncnc2n1-c1ccccc1`, the Potency was greater than 11.4 µM in test [1], 15.8 µM (active) in [3], greater than 9.22 µM in test [10] and greater than 46 µM in test [6]. The activity change, negative = inhibition in test [2] is -24.4%; in test [4] it was -14%. The activity, negative = inhibition in test [5] is -17.6%. Also, the Potency entry in test [7] and in test [12] was “inactive” throughout. Also, the result in test [9] was inactive.
`Cc1cccc(CNc2ncncc2-c2cccc(NS(C)(=O)=O)c2)c1`: the Potency in test [1] is greater than 11.4 µM; in test [3], 12.6 µM (active); in [6], greater than 46 µM; in [11], 0.158 µM (active); in [13], 6.31 µM (active). The values for the activity change, negative = inhibition in test [2] and in test [4] were -5.04% and 8.42%, respectively. In addition, the activity, negative = inhibition in test [5] is 0.163%. Also, the Potency result in test [7], in [8], in test [12], in test [14] and in test [16] was “inactive” each time. Besides, the call in test [15] and in [9] was inactive.
For `COc1ccc(-n2c(=O)c(-c3ccc(Cl)cc3)nc3cncnc32)cc1`, the Potency in test [1] was greater than 11.4 µM; in test [3], 5.01 µM (active); in test [10] it was greater than 9.22 µM; in test [6], greater than 46 µM. Also, the results for the activity change, negative = inhibition in test [2] and in test [4] were -19.6% and -2.56%, respectively. Also, the activity, negative = inhibition in [5] is -6.47%. Besides, the Potency entry in test [7] and in test [12] was “inactive” in each case. Further, the outcome in [9] was inactive.
With `Fc1ccc(Nc2nc(-c3ccoc3)nc3ccccc23)cc1`, the Potency in test [1] is 7.43 µM (active); in [3] it was 0.316 µM (active); in [10], greater than 46 µM; in [11] it was 3.98 µM (active). The activity change, negative = inhibition is 11.4% in [2] and -21.4% in [4]. Besides, the activity, negative = inhibition in [5] was 4.98%. Besides, the Potency result in test [7], in test [12] and in [16] was “inactive” each time. The result in [9] was inactive.
As for `COC(=O)N1CCC2(CC1)CN(C(=O)Nc1cccc(F)c1)C2`, the figures for the Potency in test [1] and in test [6] were greater than 11.4 µM and greater than 46 µM, respectively. For the same molecule, the activity change, negative = inhibition was -2.84% in test [2] and 0.322% in test [4]. Besides, the Potency result in [3], in [7] and in [8] was “inactive” each time. Moreover, in test [5], the activity, negative = inhibition was -2.22%. In addition, in [9], the outcome was inactive.
In the case of `Cn1cc(-c2nc3cncnc3n(CCN)c2=O)c2ccccc21`, the Potency in test [1] is greater than 11.4 µM; in test [3], 6.31 µM (active); in [6], greater than 46 µM. Besides, the figures for the activity change, negative = inhibition in test [2] and in test [4] were 0.818% and 3.03%, respectively. The activity, negative = inhibition in test [5] was 0.835%. For the same molecule, the Potency result in test [7], in test [8], in test [12] and in test [16] was “inactive” each time. Moreover, the result in [9] was inactive.
